Reference: the supplement of paper PMC6555819

Assays:
Assay in all cases: PBM binding z-score (relative to random genomic background probes); higher = stronger binding; sequences stand for … in GC…GCGATTGACAGCGTAGAATGAAGG
[1] = test system: FXR:RXRa (NR concentration 270 nM, RXRa partner concentration 90 nM)
Procedure, shortened: (§1)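 Each nuclear receptor dimer, without ligand, was incubated for 1 h on custom Agilent 4×180K protein-binding microarrays. Binding was detected with antibodies against each partner (one per run), and scanned fluorescence was regression-normalized. The binding z-scores are referenced to random human genomic background probes.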

[2] = test system: LXRa:RXRa (NR concentration 270 nM, RXRa partner concentration 90 nM)
Procedure, shortened: as §1

[3] = test system: LXRa homodimer (NR concentration 270 nM)
Procedure, shortened: as §1

[4] = test system: LXRb:RXRa (NR concentration 270 nM, RXRa partner concentration 90 nM)
Procedure, shortened: as §1

[5] = test system: LXRb homodimer (NR concentration 270 nM)
Procedure, shortened: as §1

[6] = test system: PPARa:RXRa (NR concentration 270 nM, RXRa partner concentration 90 nM)
Procedure, shortened: as §1

[7] = test system: PPARg:RXRa (NR concentration 180 nM, RXRa partner concentration 90 nM)
Procedure, shortened: as §1

[8] = test system: PPARg:RXRa 270nM:90nM, anti-RXR (NR concentration 270 nM, RXRa partner concentration 90 nM)
Procedure, shortened: as §1

[9] = test system: PPARg:RXRa 30nM:10nM, anti-RXR (NR concentration 30 nM, RXRa partner concentration 10 nM)
Procedure, shortened: as §1

[10] = test system: PPARg:RXRa 90nM:30nM, anti-RXR (NR concentration 90 nM, RXRa partner concentration 30 nM)
Procedure, shortened: as §1

[11] = test system: PPARg:RXRa DBDmut IVT, anti-RXR (DBD mutation: RXRa K156A/R161A, NR concentration 270 nM, RXRa partner concentration 90 nM)
Procedure, shortened: as §1

[12] = test system: PPARg:RXRa IVT, anti-PPARg (NR concentration 270 nM, RXRa partner concentration 90 nM)
Procedure, shortened: as §1

[13] = test system: PPARg DBDmut:RXRa IVT, anti-PPARg (DBD mutation: PPARg1 K132A/R137A, NR concentration 270 nM, RXRa partner concentration 90 nM)
Procedure, shortened: as §1

[14] = test system: PPARg DBDmut IVT, anti-PPARg (DBD mutation: PPARg1 K132A/R137A, NR concentration 270 nM)
Procedure, shortened: as §1

[15] = test system: PPARg homodimer (NR concentration 180 nM)
Procedure, shortened: as §1

[16] = test system: PXR:RXRa (NR concentration 270 nM, RXRa partner concentration 90 nM)
Procedure, shortened: as §1

[17] = test system: PXR homodimer (NR concentration 270 nM)
Procedure, shortened: as §1

[18] = test system: RARa:RXR (NR concentration 270 nM, RXRa partner concentration 90 nM)
Procedure, shortened: as §1

[19] = test system: RARa homodimer (NR concentration 270 nM)
Procedure, shortened: as §1

[20] = test system: RARb:RXRa (NR concentration 270 nM, RXRa partner concentration 90 nM)
Procedure, shortened: as §1

Sequence | PBM binding z-score [1] | PBM binding z-score [2] | PBM binding z-score [3] | PBM binding z-score [4] | PBM binding z-score [5] | PBM binding z-score [6] | PBM binding z-score [7] | PBM binding z-score [8] | PBM binding z-score [9] | PBM binding z-score [10] | PBM binding z-score [11] | PBM binding z-score [12] | PBM binding z-score [13] | PBM binding z-score [14] | PBM binding z-score [15] | PBM binding z-score [16] | PBM binding z-score [17] | PBM binding z-score [18] | PBM binding z-score [19] | PBM binding z-score [20]
AGAATGAGGTTATTAAGATCAGGGACTTGCGGTC | 1.59 | 1.49 | 0.193 | 1.13 | 0.02 | 2.5 | 1.59 | 1.87 | 0.187 | 1.08 | 3.54 | 2.69 | 0.364 | 0.0807 | 0.911 | 1.15 | 0.684 | 1.36 | 0.425 | 1.37
AGTCAAAGTTCAGGACGATGTAACGTAAAGCACG | 3.6 | 3.59 | 0.938 | 1.8 | 0.134 | 3.05 | 4.28 | 4.75 | 1.92 | 3.68 | -0.314 | 1.19 | 0.674 | 0.961 | 2.13 | 2.22 | 1.24 | 1.78 | 0.666 | 4.17
AGAATGAGATTAAGATCAGGGAAACAGAATACAT | -0.282 | -0.601 | -0.0604 | -0.466 | -0.594 | -0.494 | 0.75 | -0.304 | 0.17 | -0.228 | -0.828 | -0.427 | 0.0625 | 0.018 | 0.131 | -0.366 | 0.121 | -0.347 | -0.129 | -1.06
ATATGTAGGTTAAGGATCATTCAGGTTGGTTCGC | 0.726 | 1.25 | 0.404 | 1.18 | 0.352 | 4.46 | 8.08 | 7.41 | 6.08 | 8.34 | 7.22 | 7.16 | 3.09 | 2.12 | 1.49 | 1.19 | 0.266 | 1.13 | 1.1 | 1.2
GCAGACAGGTGCAACGCAGGTAACTCAGGGTGGC | -0.722 | -0.509 | -0.668 | -0.958 | -1.31 | -0.475 | 0.119 | -0.844 | -0.761 | -0.904 | -0.637 | -0.593 | -1.75 | -1.51 | -0.974 | -0.377 | -0.796 | 0.0404 | -1.09 | -0.3
ACAGACAGGTGAGTGAAGGTAACTCACCTGGACG | 0.567 | 0.338 | -0.604 | -0.347 | -0.328 | 0.358 | 0.593 | 0.216 | 0.0231 | -0.144 | 0.281 | 1.01 | 0.307 | 0.131 | -0.03 | -0.17 | -0.14 | 0.495 | -0.345 | 0.553
TCTTGTAGATCAACAGCAGGTTAAGAAAGATCGA | 0.263 | 0.476 | -0.0928 | 0.569 | -0.319 | 0.609 | -0.21 | 1.17 | 2.61 | 1.7 | 1.66 | 0.684 | -0.0164 | 0.918 | -0.793 | 0.178 | -0.2 | 0.544 | 0.0361 | 0.0725
TAGCCTAGGTCATGGCCCAGTATACCACGCGAAC | 4.7 | 3.85 | 0.774 | 2.64 | -0.293 | 4.33 | 4.27 | 3.99 | 1.14 | 2.95 | 1.98 | 4.42 | 0.172 | -0.0252 | 3.1 | 1.91 | -0.224 | 3.53 | 0.397 | 4.01
TCAGACAGTTGAAGGTAACTCAGGTACGCAGTCG | 0.761 | 1.54 | 0.0812 | 0.579 | -0.363 | 1 | 0.579 | 2.27 | 3.99 | 3.4 | 2.22 | 0.0381 | -0.122 | -0.183 | 0.684 | 0.701 | 0.165 | 0.843 | -0.196 | 0.547
GCGACTGGGGCAAATCAGGTTACCATAAGGTTGG | 0.683 | 0.358 | -0.1 | 0.749 | -0.654 | 1.73 | 1.28 | 1.07 | -0.18 | 0.553 | 4.37 | 3.69 | -0.276 | -0.972 | 0.782 | 1.1 | -0.422 | 0.759 | -0.444 | 1.14
ATCGAAAGGTCGATGTGAGTATAGAGAAAGGGAA | 3.06 | 2.82 | -0.178 | 2 | 0.549 | 3.35 | 1.66 | 1.77 | 1.02 | 1.33 | 0.226 | 1.15 | 1.83 | 0.629 | 0.753 | 1.77 | 0.123 | 2.36 | 0.145 | 3.26
CGTCAAAGTTCCACTAAGGTAACGTAAAGCACGC | 0.0989 | -0.0438 | -0.0633 | 0.0124 | 0.0274 | 0.268 | 0.459 | 0.573 | -0.0574 | 0.281 | 0.458 | 0.925 | -0.504 | 0.445 | 0.404 | 0.17 | 0.428 | 2.22 | 0.139 | 0.704
CCGACTGGGGCCGAAAGGTTACCATACCATCCGG | 0.707 | 0.858 | -0.0944 | 1.08 | -1.22 | 2.02 | 1.09 | 1.84 | 0.177 | 1.26 | -0.423 | 0.138 | -1.16 | -1.62 | 0.848 | 1.29 | -0.286 | 1.78 | -0.324 | 2.01
AGTCTAAGTTCAGGACGAGGTAACGTAAAGCACG | 1.61 | 1.56 | 0.288 | 0.821 | -0.194 | 1.82 | 0.831 | 0.749 | 0.345 | 0.385 | -0.507 | 0.167 | 0.154 | 0.579 | 1.1 | 2.21 | 1.18 | 1.79 | 0.351 | 2.95
